Measured values: PubChem BioAssay (EPA / NIEHS)
Inconclusive results are not listed. Calls of active or inactive are those of the source. The calls were made as follows: active = hit-call score of the fitted dose curve at least 0.9, where 1 is the maximum; inconclusive = response in the unintended direction; inactive = score below 0.9.

The compounds below were run on glucuronosyltransferase (UGT1A1), UGT1A1 (gene 54658) (assay: CLD_UGT1A1_48hr: CellzDirect (CLD) Gene Expression Assay for glucuronosyltransferase (UGT1A1) at 48 hours (AID 2283709);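 also: actives increase expression relative to DMSO so potency refers to induction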).
Description: CLD_48hr is a cell-based, multiplexed-readout assay that uses hepatocyte, a human liver primary cell, with measurements taken at 48 hours after chemical dosing in a 96-well plate.CLD_UGT1A1_48hr is one of 16 assay component(s) measured or calculated from the CLD_48hr assay. It is designed to make measurements of mRNA induction, a form of inducible reporter, as detected with chemiluminescence signals by Quantitative Nuclease Protection Assay (qNPA) technology.Data from the assay component CLD_UGT1A1_48hr was analyzed at the endpoint, CLD_UGT1A1_48hr, in the positive analysis fitting direction relative to DMSO as the negative control and baseline of activity. Using a type of inducible reporter, gain-of-signal activity can be used to understand changes in the reporter gene as they relate to the gene UGT1A1. Furthermore, this assay endpoint can be referred to as a primary readout. To generalize the intended target to other relatable targets, this assay endpoint is annotated to the transferase intended target family, where subfamily is glucuronosyltransferase.
Human hepatocyte cultures were treated daily for two consecutive days with fresh dosing solutions containing appropriate concentrations of the 320 ToxCast chemicals (chemical identities were blinded to CellzDirect and other ToxCast collaborators), vehicle control (0.2% DMSO), and positive control inducers as summarized in Table 1. Due to the large number of treatment groups and chemicals examined, the ToxCast chemicals were divided into two groups (spanning two independent cultures of hepatocytes from separate donor preparations (Hu778: ToxCast plates 1 and 2; Hu776: ToxCast plates 3 and 4). Each preparation of human hepatocyte cultures was treated with respective vehicle control, medium only control, set of six positive controls/reference chemicals for the five hepatic receptor pathways, and a subset of eight of the ToxCast chemicals (indoxacarb, pyrithiobac-sodium, norflurazon, cyhalofop-butyl, methomyl, thiram, acetochlor, and propiconazole). These replicate data, coupled with internal replicates designed within the blinded ToxCast chemical library, provided additional data to evaluate interindividual differences between hepatocyte preparations and their potential impact on chemical profiles.Cell morphology and integrity were evaluated using phase-contrast microscopy as an indicator of hepatocyte cell health (Tyson & Green, 1987). Cultures for each treatment group (i.e., media, vehicle [0.2% DMSO], positive control inducers [multiple concentrations], and the ToxCast chemicals [multiple concentrations]) were observed and cell morphology was assessed relative to vehicle control cultures at each harvest time point (0, 6, 24, or 48 h). […] Images were evaluated at the conclusion of the study to assess changes in cell integrity and account for the effects of chemical exposure on uncharacteristic changes in concentration-dependent gene expression profiles. The results from these determinations of apparent cytotoxicity were annotated (yes/no) alongside the corresponding qNPA data for reference.At the conclusion of each treatment period, hepatocyte cultures (96-well) were washed with 1 volume of HBSS, lysed by addition of 25 ul ArrayPlate lysis buffer (HTG, Tucson, AZ), and 70 ul/well of Denaturation Oil, denatured by incubation at 95C for 10 min, and frozen at approximately -70C until analysis by nuclease protection assay (qNPA) (Roberts et al., 2007). For qNPA analysis, cell lysates were thawed at 50C for approximately 30 min, qNPA probes were added, and samples were incubated at 95C for 10 min to begin the detection process by denaturing the target RNA, dissociating the duplexes and secondary structure hybridization. At the conclusion of the hybridization period, S1 nuclease reagent was added to each sample to digest all nonprotected nucleotides at 50C for 60-90 min. […]

Compound | AC50 | outcome
COP(=S)(OC)Oc1ccc([N+](=O)[O-])cc1 | 6.74 µM (active) | –
CNC(=O)Oc1ccccc1OC(C)C | – | inactive
COc1cc(OC)nc(NC(=O)NS(=O)(=O)c2cc(NC=O)ccc2C(=O)N(C)C)n1 | – | inactive
CCC(C)(C)C(=O)OC1=C(c2ccc(Cl)cc2Cl)C(=O)OC12CCCCC2 | – | inactive
O=C1c2ccccc2C(=O)N1SC(Cl)(Cl)Cl | – | inactive
CNC(=O)Oc1cccc(N=CN(C)C)c1 | – | inactive
N#CN | – | inactive
COP(=S)(OC)Oc1ccc(SC)c(C)c1 | – | inactive
C[C@H]1[C@H](c2ccc(Cl)cc2)SC(=O)N1C(=O)NC1CCCCC1 | – | inactive
O=C(O)COc1ccc(Cl)cc1Cl | – | inactive
COc1nn(CSP(=S)(OC)OC)c(=O)s1 | – | inactive
COC(=O)c1ccccc1S(=O)(=O)NC(=O)N(C)c1nc(C)nc(OC)n1 | – | inactive
OCCOc1ccccc1 | – | inactive
O=[N+]([O-])/N=C1\NCCN1Cc1ccc(Cl)nc1 | – | inactive
CCN(CC)C(=O)SCc1ccc(Cl)cc1 | 20 µM (active) | –
CC1(C)C(C=C(Cl)Cl)C1C(=O)OC(C#N)c1ccc(F)c(Oc2ccccc2)c1 (stereo not given) | – | inactive
Cc1[nH]c(=O)n(C(C)(C)C)c(=O)c1Cl | – | inactive
CCOC1Oc2ccc(OS(C)(=O)=O)cc2C1(C)C (stereo not given) | – | inactive
CCC(C)Nc1c([N+](=O)[O-])cc(C(C)(C)C)cc1[N+](=O)[O-] (stereo not given) | 2.8 µM (active) | –
CNC(=O)CSP(=S)(OC)OC | – | inactive

Compound | AC50 | outcome
O=S(=O)(O)C(F)(F)C(F)(F)C(F)(F)C(F)(F)C(F)(F)C(F)(F)C(F)(F)C(F)(F)F | – | inactive
CCC(C)(NC(=O)c1cc(Cl)c(C)c(Cl)c1)C(=O)CCl (stereo not given) | – | inactive
C#CCN1C(=O)COc2cc(F)c(N3C(=O)C4=C(CCCC4)C3=O)cc21 | – | inactive
O=C(O)C(F)(F)C(F)(F)C(F)(F)C(F)(F)C(F)(F)C(F)(F)C(F)(F)F | – | inactive
O=C(NC(=O)c1c(F)cccc1F)Nc1ccc(OC(F)(F)C(F)OC(F)(F)F)c(Cl)c1 (stereo not given) | – | inactive
CCc1ccc(C(=O)NN(C(=O)c2cc(C)cc(C)c2)C(C)(C)C)cc1 | 3.53 µM (active) | –
O=[N+]([O-])c1c(Cl)c(Cl)c(Cl)c(Cl)c1Cl | – | inactive
O=C(Nc1ccccc1)Nc1cnns1 | 9.87 µM (active) | –
CCCN(CCC)c1c([N+](=O)[O-])cc(C(F)(F)F)cc1[N+](=O)[O-] | 3.27 µM (active) | –
O=S1OCC2C(CO1)C1(Cl)C(Cl)=C(Cl)C2(Cl)C1(Cl)Cl (stereo not given) | – | inactive
ClC1C(Cl)C(Cl)C(Cl)C(Cl)C1Cl (stereo not given) | – | inactive
O=C(O)CCCOc1ccc(Cl)cc1Cl | – | inactive
COC(=O)c1ccccc1CS(=O)(=O)NC(=O)Nc1nc(OC)cc(OC)n1 | – | inactive
Cc1cc(C)nc(NC(=O)NS(=O)(=O)c2ccccc2C(=O)OC2COC2)n1 | – | inactive
CNC(=O)/C=C(\C)OP(=O)(OC)OC | – | inactive
Oc1ccc(Cl)cc1Cc1ccccc1 | – | inactive
Clc1ccccc1-c1nnc(-c2ccccc2Cl)nn1 | – | inactive
CCOCN(C(=O)CCl)c1c(C)cccc1CC | – | inactive
Oc1cc(Cl)ccc1Oc1ccc(Cl)cc1Cl | – | inactive
CC(C)(C)C(O)/C(=C\c1ccc(Cl)cc1Cl)n1cncn1 (stereo not given) | – | inactive
